Laboratory results from PubChem BioAssay AID1159580 (chemical genetic matrix, 2015).
“And” between values parts separate entries of the source, which are not always exact repeats. Identical values can stand only once. The whole screen tested about 5,500 compounds, of which about 2,000 (36%) were called active. Not shown: some 18% with an inconclusive outcome. Rule as the data show it: active = normalized growth mostly below about 0.91 (no sharp cut-off); inconclusive = no clear call, values can overlap the other calls; inactive = mostly above about 0.92. Some of the results follow.

Experiment: chemical genetic growth profiling, strain panel (AID 1159580);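 also: tested at 20 µM; growth read once vehicle control cultures reached saturation at 30 °C; 1 = growth at the plate median or of vehicle wells; lower values mean less growth of the strain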
Conditions: S. cerevisiae deletion strains, growth OD

Measured: normalized growth

Cn1cnc2c1c(=O)[nH]c(=O)n2C
inactive: locus YAL013W, strain DEP1, stronger effect = lower value 1.01 | locus YAL021C, strain ccr4, stronger effect = lower value 0.952 | locus YAL026C, strain drs2, stronger effect = lower value 0.989 | locus YAL030W, strain snc1, stronger effect = lower value 0.985 | locus YAL040C, strain CLN3, stronger effect = lower value 0.992 | locus YBL061C, strain skt5, stronger effect = lower value 0.985 | locus YBR009C, strain hhf1, stronger effect = lower value 0.997 | locus YBR021W, strain FUR4, stronger effect = lower value 0.991 | locus YBR023C, strain chs3, stronger effect = lower value 1 | locus YBR171W, strain sec66, stronger effect = lower value 0.99 | locus YBR229C, strain ROT2, stronger effect = lower value 1.01 | locus YBR231C, strain swc5, stronger effect = lower value 0.985 | locus YBR279W, strain paf1, stronger effect = lower value 0.997 | locus YCL011C, strain gbp2, stronger effect = lower value 0.978 | locus YCL016C, strain dcc1, stronger effect = lower value 0.993 | locus YCL029C, strain bik1, stronger effect = lower value 1.03 | locus YCL061C, strain MRC1 (second series), stronger effect = lower value 1.01 | locus YCL061C, strain MRC1, stronger effect = lower value 0.984 | locus YCL069W, strain vba3, stronger effect = lower value 0.983 | locus YCR088W, strain abp1, stronger effect = lower value 0.991 | locus YDL005C, strain med2, stronger effect = lower value 0.989 | locus YDL035C, strain GPR1, stronger effect = lower value 1.01 | locus YDL040C, strain nat1, stronger effect = lower value 0.992 | locus YDL074C, strain BRE1, stronger effect = lower value 1.02 | locus YDL101C, strain DUN1, stronger effect = lower value 1.02 | locus YDL134C, strain PPH21, stronger effect = lower value 1.01 | locus YDL185W, strain tfp1, stronger effect = lower value 1.01 | locus YDL192W, strain arf1, stronger effect = lower value 1.01 | locus YDR001C, strain nth1, stronger effect = lower value 0.984 | locus YDR069C, strain doa4, stronger effect = lower value 0.959 | locus YDR101C, strain arx1, stronger effect = lower value 1.01 | locus YDR137W, strain rgp1, stronger effect = lower value 1.03 | locus YDR150W, strain NUM1, stronger effect = lower value 1.01 | locus YDR159W, strain sac3, stronger effect = lower value 0.973 | locus YDR162C, strain NBP2, stronger effect = lower value 1.01 | locus YDR195W, strain ref2 0.944 | locus YDR297W, strain sur2, stronger effect = lower value 0.991 | locus YDR318W, strain mcm21, stronger effect = lower value 1.03 | locus YDR334W, strain swr1, stronger effect = lower value 0.98 | locus YDR335W, strain msn5, stronger effect = lower value 0.976 | locus YDR363W, strain ESC2, stronger effect = lower value 0.998 | locus YDR388W, stronger effect = lower value 1.01 | locus YDR392W, strain spt3, stronger effect = lower value 0.993 | locus YDR502C, strain sam2, stronger effect = lower value 1 | locus YEL003W, strain gim4, stronger effect = lower value 0.988 | locus YEL037C, strain rad23, stronger effect = lower value 0.993 | locus YEL061C, strain CIN8 (second series), stronger effect = lower value 0.974 | locus YEL061C, strain CIN8, stronger effect = lower value 1.01 | locus YER002W, strain NOP16, stronger effect = lower value 1.04 | locus YER015W, strain faa2, stronger effect = lower value 0.981 | locus YER016W, strain bim1, stronger effect = lower value 0.991 | locus YER110C, stronger effect = lower value 1.01 | locus YER111C, strain swi4, stronger effect = lower value 0.985 | locus YER155C, strain BEM2 (second series), stronger effect = lower value 1 | locus YER155C, strain BEM2, stronger effect = lower value 1.01 | locus YER167W, strain BCK2, stronger effect = lower value 1.01 | locus YFR010W, strain ubp6, stronger effect = lower value 0.971 | locus YGL078C, strain dbp3, stronger effect = lower value 1.01 | locus YGL086W, strain mad1, stronger effect = lower value 1 | locus YGL167C, strain pmr1, stronger effect = lower value 0.976 | locus YGL173C, strain kem1, stronger effect = lower value 0.988 | locus YGL227W, strain vid30, stronger effect = lower value 0.994 | locus YGL240W, strain doc1, stronger effect = lower value 0.966 | locus YGL248W, strain PDE1, stronger effect = lower value 1.01 | locus YGL253W, strain hxk2, stronger effect = lower value 0.99 | locus YGR078C, strain PAC10, stronger effect = lower value 1.01 | locus YGR135W, strain pre9, stronger effect = lower value 1.02 | locus YGR229C, strain SMI1, stronger effect = lower value 1.02 and 1.05 | locus YGR252W, strain gcn5, stronger effect = lower value 1.01 | locus YHR013C, strain ard1, stronger effect = lower value 0.961 | locus YHR027C, strain rpn1, stronger effect = lower value 0.972 | locus YHR030C, strain SLT2, stronger effect = lower value 1.01 and 0.97 | locus YHR079C, strain IRE1 (second series), stronger effect = lower value 1.02 | locus YHR079C, strain IRE1, stronger effect = lower value 0.996 | locus YHR094C, strain hxt1, stronger effect = lower value 1.01 | locus YHR129C, strain ARP1, stronger effect = lower value 1.01 | locus YHR142W, strain chs7, stronger effect = lower value 0.999 | locus YHR200W, strain rpn10, stronger effect = lower value 1 | locus YIL066C, strain RNR3, stronger effect = lower value 1.02 | locus YIL073C, strain SPO22, stronger effect = lower value 1.05 | locus YIL125W, strain kgd1, stronger effect = lower value 1.01 | locus YIR030C, strain dcg1, stronger effect = lower value 1.01 | locus YJL092W, strain hpr5, stronger effect = lower value 0.989 | locus YJL095W, strain BCK1 (second series), stronger effect = lower value 0.996 | locus YJL095W, strain BCK1, stronger effect = lower value 1.03 and 0.985 | locus YJL115W, strain asf1, stronger effect = lower value 0.976 | locus YJL129C, strain trk1, stronger effect = lower value 0.963 | locus YJL134W, strain LCB3, stronger effect = lower value 1.01 | locus YJL154C, strain vps35, stronger effect = lower value 0.995 | locus YJL164C, strain tpk1, stronger effect = lower value 0.978 | locus YJL166W, strain qcr8, stronger effect = lower value 0.992 | locus YJL168C, strain set2, stronger effect = lower value 1.01 | locus YJL187C, strain SWE1 (second series), stronger effect = lower value 1.03 | locus YJL187C, strain SWE1, stronger effect = lower value 0.983 | locus YJR043C, strain POL32, stronger effect = lower value 1.01 | locus YJR066W, strain TOR1, stronger effect = lower value 0.963
